The values that follow come from ChEMBL document CHEMBL1157539, “Thousands of chemical starting points for antimalarial lead identification” (Nature, 2010).

Assay type in all cases: functional
Assay [1] deals with Plasmodium falciparum. Kind of assay: GSK_TCMDC: Inhibition of Plasmodium falciparum 3D7 in whole red blood cells, using parasite LDH activity as an index of growth. Test compounds present at 2uM.
Assay [2] concerns Plasmodium falciparum. Kind of assay: GSK_TCMDC: Inhibition of Plasmodium falciparum Dd2 in whole red blood cells, using parasite LDH activity as an index of growth. Test compounds present at 2uM.
A further assay relates to HepG2. Kind of assay: GSK_TCMDC: Percent inhibition of human HepG2 cell line. Test compounds present at 10uM.

By Inhibition is commonly meant the percentage by which the read-out fell short of the control. Low values mean a weak effect, high ones a strong effect.

As for `O=C(/C=C/c1ccc(Cl)cc1)NCCCCCN1CCC(c2c[nH]c3ccccc23)CC1`, the Inhibition in the assay on Plasmodium falciparum [1] amounted to 99%; in the assay with Plasmodium falciparum [2], 15%; in the assay with HepG2 it was 42%.
On the same counts, the results for `CC(C)(C)c1ccc(CNC(=O)c2ccc(-c3nc4cc(C(C)(C)C)ccc4[nH]3)cc2)cc1` are 96%, 49% and 21%.
The corresponding values for `O=C(/C=C/c1ccc(Cl)cc1)NCCCCCN1CCC(C(=O)Nc2cccc(Cl)c2)CC1` are 97%, 0% and 22%.
The corresponding values for `CCN(CCCN1CCCCC1)c1cc(C)nc(Nc2ccc(C(C)C)cc2)n1.O=C(O)C(F)(F)F` are 100%, 51% and 34%.
On to `COc1ccc(-n2ccnc2SCC(=O)Nc2cccc(C(F)(F)F)c2)c(OC)c1`, for which the Inhibition with Plasmodium falciparum [1] is reported as 98%; in the assay with Plasmodium falciparum [2], 88%; in the assay with HepG2, 0%.
On the same counts, the results for `COc1cc(C=NNc2ccnc3cc(Cl)ccc23)ccc1O` are 100%, 100% and 15%.
On the same counts, the results for `CN1CCCC(CN2CCN(Cc3cccc(-c4csc(-c5nc6ccccc6[nH]5)c4)c3)CC2)C1.O=C(O)C(F)(F)F` (stereo unspecified) are 100%, 100% and 65%.
As to `O=C(NC1CCN(CCC(NC(=O)c2ccccc2)c2ccc(Cl)c(Cl)c2)CC1)c1ccc(Cl)cc1` (stereo unspecified), the Inhibition in the assay with Plasmodium falciparum [1] is 97%; in the assay with Plasmodium falciparum [2], 36%; in the assay with HepG2, 17%.
On the same counts, the results for `CCCc1cc(OC)c(CC2c3cccc(O)c3CCN2C)cc1OC.Cl` (stereo unspecified) are 100%, 99% and 3%.
As to `CCN(CC)CCNc1nccc(N(C)c2ccc(NC(=O)Nc3cc(C(F)(F)F)ccc3F)cc2)n1.O=C(O)C(F)(F)F`, the Inhibition in the assay with Plasmodium falciparum [1] is 97%; with Plasmodium falciparum [2], 25%; with HepG2, 74%.
On the same counts, the results for `O=C(NCCc1ccc(Cl)c(Cl)c1)[C@@H]1CCCN1C(=O)c1ccc(O)c(-c2cccc(C(F)(F)F)c2)c1` are 97%, 82% and 0%.
On the same counts, the results for `COc1cc2s/c(=N\C(=O)c3cccc([N+](=O)[O-])c3)n(C)c2cc1OC` are 92%, 79% and 5%.
The corresponding values for `O=C(CCN1CCCCC1)Nc1ccc(Nc2nccc(NCC(O)c3ccccc3)n2)cc1` (stereo unspecified) are 100%, 60% and 18%.
In the case of `Br.CC1(C)NC(N)=NC(=N)N1OCCOc1ccc(Cc2ccccc2)cc1`, the Inhibition came to 94% in the assay on Plasmodium falciparum [1], 26% with Plasmodium falciparum [2] and 62% with HepG2.
The corresponding values for `COc1ccc2c(N/N=C/c3ccc([N+](=O)[O-])cc3)ccnc2c1` are 100%, 98% and 0%.
The corresponding values for `CCOc1ccc(Cc2c(C)nc3nc(N)nc(N)c3c2C)cc1.Cl` are 91%, 7% and 63%.
Regarding `CC(C)C[C@@H](/C=N/NC(N)=O)NC(=O)[C@H](CC(C)C)NC(=O)[C@H](CC(C)C)NC(=O)OCc1ccccc1`, the Inhibition with Plasmodium falciparum [1] stood at 100%; in the assay with Plasmodium falciparum [2] it was 99%; in the assay with HepG2, 41%.
For `O=C(NCc1ccc(F)cc1)c1ccc(N2CCN(c3ccncc3)CC2)cn1.O=C(O)C(F)(F)F`, the Inhibition with Plasmodium falciparum [1] came out at 98%; with Plasmodium falciparum [2], 81%; in the assay with HepG2, 7%.
On the same counts, the results for `COc1cccc(Nc2nc(Nc3cccc(C#N)c3)cc(-c3ccncc3)n2)c1` are 100%, 46% and 28%.
The corresponding values for `Cc1cnc(-c2ccc(NC(=O)c3coc4ccc(N5CC(C)N(C)C(C)C5)cc34)cc2)o1.Cl` (stereo unspecified) are 96%, 39% and 18%.
The corresponding values for `Clc1ccc(-c2ccc(C=NNc3nc(=Nc4ccccc4)[nH]c(=Nc4ccccc4)[nH]3)o2)cc1Cl` are 97%, 75% and 1%.
For the compound `Cc1cc(Nc2ccc3c(c2)CCC3)n2ncnc2n1`, the results for the Inhibition with Plasmodium falciparum [1], in the assay with Plasmodium falciparum [2] and in the assay on HepG2 were 86%, 48% and 4%, respectively.
For the compound `O=C(Nc1cccc(C(F)(F)F)c1)c1cccc(S(=O)(=O)NCC2CCCN2CC2CCCCC2)c1.O=C(O)C(F)(F)F` (stereo unspecified), the Inhibition with Plasmodium falciparum [1] amounted to 97%; in the assay on Plasmodium falciparum [2], 2%; in the assay on HepG2, 6%.
On the same counts, the results for `Oc1ccc(-c2ccccc2)cc1CN1CCCCC1` are 93%, 70% and 3%.
For the compound `CCCCCCN1CCCN(Cc2ccc(C(=O)Nc3ccc(CCC)cc3)cc2)CC1.O=C(O)C(F)(F)F`, the results for the Inhibition in the assay on Plasmodium falciparum [1], in the assay on Plasmodium falciparum [2] and in the assay with HepG2 were 92%, 56% and 45%, respectively.
The corresponding values for `C=CCOC(=O)N1CCC(CNCc2ccc(-c3ccc(-c4nc5ccccc5[nH]4)s3)cc2)C1.O=C(O)C(F)(F)F` (stereo unspecified) are 100%, 76% and 29%.
On the same counts, the results for `Cc1[nH]c(C)c(-c2ccc(CCc3ccc(N)cc3)cc2)c(=O)c1Cl` are 97%, 97% and 2%.
Consider `O=C(/C=C/c1ccc(Cl)c(Cl)c1)NCCCCCN1CCC(NC(=O)Nc2ccc(Oc3ccccc3)cc2)C1` (stereo unspecified), for which the values for the Inhibition with Plasmodium falciparum [1], in the assay with Plasmodium falciparum [2] and in the assay with HepG2 were 99%, 6% and 35%, respectively.
In the case of `O=C(O)C(F)(F)F.O=c1ccc2ccc(F)c3c2n1CC3CN1CCC(NCc2cccc(-c3ccccc3F)c2)CC1` (stereo unspecified), the Inhibition is 100% in the assay with Plasmodium falciparum [1], 6% with Plasmodium falciparum [2] and 29% in the assay with HepG2.
`O=C(Nc1ccc(Cl)cc1)Nc1ccc(-c2cccc(-c3nc4cc(F)ccc4[nH]3)c2)cc1`: the Inhibition was found to be 100% in the assay with Plasmodium falciparum [1], 96% in the assay on Plasmodium falciparum [2] and 74% in the assay on HepG2.
Turning to `CCOc1cc(C=NNc2nc(C)cc(-n3nc(C)cc3C)n2)ccc1O`, the figures for the Inhibition in the assay on Plasmodium falciparum [1], in the assay with Plasmodium falciparum [2] and in the assay on HepG2 were 93%, 52% and 46%, respectively.
On the same counts, the results for `CC(C)(C)c1ccc2[nH]c(-c3ccc(/C=C/C(=O)NCc4ccc(Cl)c(Cl)c4)cc3)nc2c1` are 97%, 17% and 41%.
On the same counts, the results for `CC(=O)Nc1cccc(-c2cnc(N)c3cc(-c4ccc5c(c4)OCO5)ccc23)c1` are 99%, 93% and 100%.
On the same counts, the results for `CCCCCC(C)C(C)c1cc(OC(N)=O)c2c(c1)OC(C)(C)C=C2c1ccncc1` (stereo unspecified) are 96%, 0% and 81%.
Take `Cc1ccc(CON2C(=N)N=C(N)NC2(C)C)cc1C.Cl`: the Inhibition came to 92% in the assay with Plasmodium falciparum [1], 88% with Plasmodium falciparum [2] and 64% in the assay on HepG2.
On the same counts, the results for `Cc1cc(=NN=Cc2ccc(F)cc2)c2ccc(F)cc2[nH]1` are 99%, 30% and 0%.
On the same counts, the results for `Cc1cccnc1Nc1nc(-c2ccccn2)cs1` are 96%, 99% and 60%.
Regarding `COc1cc(NC(=O)/C=C/c2cccc3cc[nH]c23)ccc1OCCN(C(C)C)C(C)C.Cl`, the Inhibition was 99% in the assay on Plasmodium falciparum [1], 51% in the assay on Plasmodium falciparum [2] and 11% in the assay on HepG2.
On the same counts, the results for `COc1cc2nc(NCCCN3CCCCC3)nc(NCc3ccccc3)c2cc1OC` are 100%, 3% and 12%.
Consider `Cc1cccc2nc(-c3cccc(-c4cccc(NC(=O)C5CC(=O)Nc6ccccc65)c4)c3)[nH]c12` (stereo unspecified), for which the Inhibition in the assay on Plasmodium falciparum [1] is 85%; with Plasmodium falciparum [2] it was 25%; in the assay on HepG2, 13%.
On the same counts, the results for `CC(C)(CNC(=O)C1CCN(CCOCc2ccccc2)CC1)c1nc(-c2ccc(Cl)c(O)c2)c(-c2ccncc2)[nH]1.Cl` are 100%, 18% and 11%.
Turning to `CCCCNC(=O)C(C)NC(=O)c1ccc(O)c(-c2ccc(Cl)c(Cl)c2)c1` (stereo unspecified), the values for the Inhibition in the assay with Plasmodium falciparum [1], in the assay on Plasmodium falciparum [2] and in the assay with HepG2 were 98%, 8% and 0%, respectively.
As to `COc1ccc(Cn2c(Nc3cccc(C(F)(F)F)c3)nc3cc(C(=O)NC4CC4)cnc32)cc1Cl`, the Inhibition in the assay with Plasmodium falciparum [1] amounted to 94%; with Plasmodium falciparum [2], 96%; in the assay with HepG2 it was 0%.
On the same counts, the results for `Cc1cc(O)c2c3c1C(=O)C=C1C3c3c(c(O)cc(O)c3C(=O)C1(C)C)C2=O` (stereo unspecified) are 98%, 46% and 45%.
The corresponding values for `O=C(Nc1cc2cc(-c3ccc(CN4CCCCC4)cc3)ccc2n2cnnc12)NC1CCCC1` are 100%, 98% and 78%.
On the same counts, the results for `Cc1ccccc1C1CCN(C2CCC(NC(=O)c3cncc(-c4ccccc4)c3)CC2)CC1` (stereo unspecified) are 100%, 92% and 27%.
As to `N#Cc1ccc(N/C(=N\c2ccc(-c3ccccc3)cc2)NC2CCCc3ccccc32)c(O)c1` (stereo unspecified), the Inhibition with Plasmodium falciparum [1] worked out at 99%; in the assay on Plasmodium falciparum [2] it was 98%; in the assay with HepG2, 0%.
The corresponding values for `O=C(Nc1cccc(-c2ccc(-c3nc4cc(F)ccc4[nH]3)cc2)c1)Nc1ccc(Cl)c(Cl)c1` are 100%, 49% and 79%.
On the same counts, the results for `COc1ccc2nccc([C@@H](O)CN3CCC(NCCOc4cc(F)cc(F)c4)CC3)c2c1.O=C(O)C(=O)O` are 100%, 86% and 10%.
The corresponding values for `Cc1cc(N)c2cc(NC(=O)CCC(=O)Nc3ccc4nc(C)cc(N)c4c3)ccc2n1` are 85%, 77% and 0%.
For the compound `COCc1nc(N)nc(N)c1-c1ccc(Cl)c(Cl)c1`, the results for the Inhibition with Plasmodium falciparum [1], in the assay with Plasmodium falciparum [2] and in the assay on HepG2 were 84%, 1% and 4%, respectively.
Take `CC(Cc1ccc(OCCN2CCN(c3cccc(C(F)(F)F)c3)CC2)cc1)NCC(O)c1cccc(C(F)(F)F)c1.Cl` (stereo unspecified): the figures for the Inhibition in the assay with Plasmodium falciparum [1], in the assay with Plasmodium falciparum [2] and with HepG2 were 97%, 91% and 11%, respectively.
On the same counts, the results for `Cc1ccc(Nc2nc(N/N=C/c3cc4c(cc3Br)OCO4)nc(Nc3ccc([N+](=O)[O-])cc3)n2)cc1C` are 100%, 89% and 23%.
For `Cc1nc2c(Nc3nc(-c4ccncc4)cs3)ncnc2n1-c1ccccc1Cl`, the Inhibition was determined as 97% with Plasmodium falciparum [1], 96% in the assay on Plasmodium falciparum [2] and 14% in the assay on HepG2.
On the same counts, the results for `Cc1nc(-c2cccc(Nc3nccc(NCC(O)c4ccc(C(F)(F)F)cc4)n3)c2)cs1` (stereo unspecified) are 100%, 99% and 33%.
On the same counts, the results for `COc1ccccc1CNc1ccnc(NCCc2cccc(C(F)(F)F)c2)n1` are 93%, 68% and 39%.
On the same counts, the results for `COc1cccc(CCNCc2ccc(-c3cccc(CNC4CCCC4)c3)cc2)c1.O=C(O)C(F)(F)F` are 100%, 45% and 14%.
Regarding `CCOC(=O)CCc1cc(F)c(F)c(OC[C@H](O)CNC(C)(C)C(O)c2ccc3ccccc3c2)c1.Cl` (stereo partly specified), the Inhibition was found to be 99% in the assay with Plasmodium falciparum [1], 92% with Plasmodium falciparum [2] and 12% with HepG2.
With `CCCC(C)C(=O)N1CCOC(COCc2cccc(C(F)(F)F)c2)(c2ccc(Cl)cc2)C1` (stereo unspecified), the Inhibition was determined as 97% in the assay with Plasmodium falciparum [1], 91% with Plasmodium falciparum [2] and 2% in the assay with HepG2.
On the same counts, the results for `CCCNC(=O)C1Cc2c([nH]c3cc(Br)ccc23)C2(CCN(CCc3ccccc3)CC2)N1` (stereo unspecified) are 92%, 26% and 15%.
The corresponding values for `Cc1cccc2nc(-c3cccc(-c4ccc(NC(=O)c5cnn6cccnc56)cc4)c3)[nH]c12` are 100%, 73% and 99%.
The corresponding values for `CC(C)OC(=O)c1ccc(NC(=O)N[C@@H](Cc2ccc(O)cc2)C(=O)NC2CC3CCC(C2)N3Cc2ccccc2)cc1.O=C(O)C(F)(F)F` (stereo partly specified) are 92%, 19% and 0%.
